# Screens from PubChem BioAssay.
# An excerpt weighted towards active compounds, which were near 21% of everything screened.
# Shiga toxin inh: blocks Shiga toxin action in Vero cells | actives 9.2% (n = 290,000) | AID 2315 | inhibition, % at 38.7 µM | Vero cells, Shiga toxin protein synthesis inhibition reporter; in the data active = inhibition mostly above about 28%, no sharp cut-off; inactive = mostly below about 43%; also: 0% is about no effect
# Pf growth 48h: inhibits P. falciparum growth in the first generation, 48 h; actives 5.9% (n = 310,000); Potency, µM (highest dose often 28.7 µM), without a hit: at the highest dose activity change, negative = inhibition, usual class: inhibitors; P. falciparum luciferase growth in erythrocytes, 48 h; also: potency is read from the fitted curve at half-maximal effect; % is scaled to controls: 0 for no effect and ±100 for the full control effect
#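 A one-generation exposure of luciferase-tagged malaria parasites in RPMI 1640/Albumax erythrocyte culture, 37 C and 5% CO2. Inhibition is inferred from decreased luminescence after adding detection reagent.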
# Pf growth 96h: P. falciparum growth inhibition at 96 hour, primary screen for plastid delayed-death inhibitors; Potency, µM (top dose mostly 28.7 µM), for inactives: top-dose activity change, negative = inhibition, usual class: inhibitors; actives 6.9% (n = 320,000); P. falciparum luciferase reporter growth, 96 h; also: potency is read from the fitted curve at half-maximal effect; % is scaled to controls: 0 for no effect and ±100 for the full control effect
#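 Readout is luminescence from an integrated firefly luciferase in P. falciparum. Red cells, 2% hematocrit and 0.05% parasitemia final, were cultured with compound through two parasite generations (96 hours) at 37 C, 5% CO2.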
# Sm TGR block: inhibitors of Schistosoma mansoni thioredoxin glutathione reductase; Potency, µM (doses to about 114 µM), inactives show at the top dose activity change, negative = inhibition, usual class: inhibitors; purified TGR, DTNB reduction, TNB absorbance 405 nm; actives 3% (n = 360,000); AID 485364; Q962Y6; also: potency is read from the fitted curve at half-maximal effect; % is scaled to controls: 0 for no effect and ±100 for the full control effect; nearly all actives have a fitted effect of over 60% in size
#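 Kinetic colorimetric format: TGR-catalysed, NADPH-driven DTNB reduction monitored via TNB absorbance. Enzyme dispensed at 20 nM; compound exposure 15 min at room temperature before reaction start.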
# CHX counter: counter-screen for Shiga toxin inhibitors: cycloheximide protein synthesis inhibition | max response, % | AID 2314 | actives 12% (n = 300,000) | cell reporter, cycloheximide protein synthesis inhibition counterscreen; in the data active = max response mostly above about 13%, no sharp cut-off; inactive = mostly below about 14%; also: read at 38.3 µM for the half of the compounds with a filed dose; 0% is about no effect
# NS1 inh: influenza NS1 inhibition; Potency, µM (top dose mostly 46.1 µM), without a hit: top-dose activity, positive = more growth; actives 0.4% (n = 270,000); calls by dose curve; also: potency is read from the fitted curve at half-maximal effect; actives are rising curves; nearly all actives have a fitted effect of over 50% in size
#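 Recovery from NS1-induced slow growth read by OD600 in budding yeast switched to galactose assay medium (pH 6.0, -URA) at 1:100 dilution. Compound 23 nl per well; the matching strain lacking NS1 serves as control.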
# An asterisk follows results filed as active; ? = inconclusive; . = no result shown; + = active, no number; ! = repeats disagree; [ ] = remark or other dose. Unless noted, calls follow the shape of the dose curve; as a rule, active = well fitted curve in the direction sought with a large enough effect; inconclusive = small, poorly fitted or top-dose-only effect, or another doubt; inactive = no such curve, though single readings can be large; an effect the other way counts as inactive or inconclusive.
SMILES,Shiga toxin inh,Pf growth 48h,Pf growth 96h,Sm TGR block,CHX counter,NS1 inh
CC1=C(C(=O)Nc2ccccc2C)C(c2ccncc2)n2nc(SCc3ccccc3)nc2N1 (stereo unspecified),.,.,.,2%,.,.
COc1cccc(C(=O)NCCSCc2ccccc2Cl)c1,24,?,41%,1%,13*,-44%
CC(Sc1nnc(N)s1)C(=O)c1c(N)n(C)c(=O)n(C)c1=O (stereo unspecified),.,5%,4%,-14%,.,.
O=C(c1ccc2nc(N3CCOCC3)sc2c1)N1CCN(C(=O)c2ccco2)CC1,-6,.,92%,?,-3,-12%
CCOc1ccc2c(c1)C(C)=CC(C)(C)N2C(=O)Nc1ccccc1F,24,-2%,9.3µM*,-26%,1,-10%
Cc1ccc(Cl)cc1NC(=O)Cn1c(=O)oc2cc(S(=O)(=O)N3CCCC3)ccc21,.,.,.,-3%,.,.
CCOc1ccc2[nH]c(=O)c(C(c3nnnn3Cc3ccco3)N3CCC(C)CC3)cc2c1 (stereo unspecified),-9,?,25%,45µM*,0,-20%
Cc1ccc(S(=O)(=O)N2CCN(C(=O)c3ccccc3)CC2)c(C)c1NS(C)(=O)=O,-7,-20%,?,31%,-1,-2%
C=C(C)CSCc1nc2ccccc2[nH]1,54,17%,.,2%,37*,-31%
O=C(N=C1c2ccccc2CN1c1ccc(F)cc1)c1ccc(Cl)nc1,21,42%,0%,-27%,24*,-2%
COc1ccc(-c2cc3ccc(O)cc3oc2=O)cc1,74*,152%,188%,-36%,37*,-15%
O=C(/C=C/c1ccccc1[N+](=O)[O-])NNC(=O)c1ccncc1,.,-14%,-24%,4%,.,.
Cc1cccc2c1NC(=O)C21OCC(CO)([N+](=O)[O-])CO1 (stereo unspecified),-8,7%,2.6µM*,-22%,-3,6%
CCOc1ccccc1C(=O)NC(CO)C(=O)O (stereo unspecified),-4,18%,.,-1%,-2,-7%
CCN(CC)CCNC(=O)c1cc(-c2cccnc2)nc2ccc(S(=O)(=O)N3CCC(C)CC3)cc12,-8,?,13µM*,-10%,-9,6%
CCN(CC)C(=O)Cn1cc(SCC(=O)Nc2ccccc2C)c2ccccc21,.,.,.,4%,.,.
O=C(O)c1ccc2c(=O)n3c(nc2c1)/C(=C/c1cccc(Cl)c1Cl)CC3,-6,?,?,-2%,-2,3%
O=C(N[C@H]1CP(=O)(Oc2ccccc2)O[C@H](COCc2ccccc2)[C@H]1O)C(Cl)(Cl)Cl (stereo partly specified),-2,?,12µM*,4%,25*,2%
COc1cccc(C(=O)OCCN2CCCCC2)c1,31,8%,5%,2%,24,12%
O=C(Cc1ccc(F)cc1)N1CCC(CC2CC(c3cccc(Br)c3)=NO2)(C(=O)NCC2CCCCC2)CC1 (stereo unspecified),-2,?,1.2µM*,-5%,-3,6%
Cc1ccc(C2=Nc3ccccc3N=C(c3ccc([N+](=O)[O-])cc3)C2)c(O)c1,166*,22%,?,-6%,26*,20%
Cc1cccc(C)c1NC(=O)c1cccc2c1C(=O)N(C1CCCCC1)C2,-2,10µM*,12µM*,8%,1,-20%
O=C(CSc1nc2ccccc2n1CC(=O)NCc1ccccc1)NCc1ccco1,-6,58%,5%[5.75 µM],0%,-3,-8%
CCOc1ccc(CCNC(=O)CCc2c(C)nc3c(c(C)nn3-c3ccc(C)c(C)c3)c2C)cc1,.,.,.,-2%,.,.
CCOC(=O)c1c(NC2OC(=O)c3c2ccc(OC)c3OC)sc(C(=O)OC(C)(C)C)c1C (stereo unspecified),+,?,?,-5%,31*,5%
SMILES,Shiga toxin inh,Pf growth 48h,Pf growth 96h,Sm TGR block,CHX counter,NS1 inh
CCCc1nnc(NC(=O)CCC(=O)N2CCN(Cc3ccc(Cl)cc3)CC2)s1,-6,-24%,12µM*,5%,-7,6%
CCOc1ccc(N(C(C)C(=O)NN=C2CCCCCCC2)S(C)(=O)=O)cc1 (stereo unspecified),-8,7%,-3%,3%,-5,-2%
Cc1cccc(N2CCN(C(=O)NCc3ccc(F)cc3)CC2)c1C,-8,?,?,-13%,-3,-28%
N/C(=N\OC(=O)c1ccc(Br)cc1)c1cccc([N+](=O)[O-])c1,20*,50%,?,-7%,26*,-33%
O=C(Nc1cccc(Br)c1)c1ccn[nH]1,35*,78%,0.66µM*,17%,45*,-173%
Cc1cccc(C)c1NC(=O)CN1CCN(CCCC(c2ccc(F)cc2)c2ccc(F)cc2)CC1,.,12µM*,4.5µM*,1%,.,.
Nc1ccc(C(=O)OCc2nc3cc4ccccc4cc3[nH]2)cc1,48*,-6%,25%,-12%,14,.
COc1ccc(/C=N/Nc2nonc2N)cc1,67,35%,64%,6%,23*,-100%
O=C(Nc1ccc(Cl)c(S(=O)(=O)N2CCOCC2)c1)c1ccc(Cl)nc1,.,?,7.4µM*,2%,.,.
Cc1ccc(Cl)cc1N(C)C(=O)c1cc2ccc3cccnc3c2[nH]1,.,.,.,8%,.,.
COc1ccc(N(CC(=O)NCc2ccco2)S(=O)(=O)c2ccc(C)cc2)cc1OC,3,-14%,13%,-6%,7,9%
CCOc1ccc(NC(=O)[C@@H](c2ccccc2)N2Cc3ccccc3C2=O)cc1,.,.,.,14%,.,.
N#C/C(=N\Nc1cccc2ccccc12)c1nnc2n1CCCCC2,3,34%,29%,-2%,14*,-6%
O=C(C[n+]1ccsc1)c1ccccc1,13,-7%,2%,-16%,7,17%
Cc1ccc2cn[nH]c2c1[N+](=O)[O-],-9,-7%,29%,-6%,-5,.
O=C(O)CCC(=O)N(Cc1ccco1)C1CC(=O)N(c2ccccc2)C1=O (stereo unspecified),-4,-1%,-7%,-35%,1,4%
O=C(c1ccccc1)N1N=C(c2ccccc2O)CC1c1ccccc1 (stereo unspecified),-4,5.9µM*,?,12%,-3,-1%
CCOc1cccc(/C=N/N2C(C)CCCC2C)c1O (stereo unspecified),46,-28%,-25%,0%,30*,1%
